Inconclusive results are not listed. Where a call stands in place of a potency, no number is given. Calls of active or inactive are those of the source. The call rests on the fitted dose curve.

This test is described as follows: p53 small molecule agonists, cell-based qHTS assay with rat liver microsomes (AID 1963578). The following applies: HCT-116 p53RE-bla, beta-lactamase ratio, 16 h; series mostly up to 66 µM. The source says:
U.S. Tox21 Program National Center for Advancing Translational Sciences [NCATS] Division of Preclinical Innovation [DPI] U.S. Environmental Protection Agency [EPA] National Institutes of Environmental Health Sciences [NIEHS] National Toxicology Program [NTP] U.S. Food and Drug Administration [FDA] Tox21 Assay Overview: p53, a tumor suppressor protein, is activated following cellular insult, including DNA damage and other cellular stresses. The activation of p53 regulates cell fate by inducing DNA repair, cell cycle arrest, apoptosis, or cellular senescence. The activation of p53, therefore, is a good indicator of DNA damage and other cellular stresses. […] The activation of the reporter gene under culture conditions can be detected by fluorescence intensity. This cell line was used to screen the Tox21 10K compound library in the condition of presence of rat liver microsomes and to identify agonists that activate the p53 signaling pathway after in vitro metabolic activation (Ooka et al., Archive of Toxicology 96:1975-1987, 2022).
Tox21 Assay Protocol Summary: The p53RE-bla cells were dispensed at 4,000cells/3ul/well in 1536-well black-clear bottom plates. After the assay plates were incubated at 37 C, 5% CO2 incubator for 5 hours, 23 nL of compounds dissolved in DMSO, positive controls or DMSO only was transferred to the assay plate. Following compound addition, 3 uL of rat liver microsomes (Molecular Toxicology, Boone, NC) at final concentration of 0.5 mg/mL and 1uL of Beta-Nicotinamide adenine dinucleotide 2-phosphate (NADPH) at final concentration of 0.5 mg/mL were transferred to the assay plate. The plates were incubated at 37 C for 16 hours. 1 uL of LiveBLAzer detection mixture was added to each well and the plates were incubated at room temperature in the dark for 2 h.
As for `C=CC(C)(C)C`, the Potency result was “inactive”.
In the case of `CC(O)CC(C)(C)O` (stereo not given), the Potency entry is “inactive”.
As for `CCC(Cc1c(I)cc(I)c(N)c1I)C(=O)O` (stereo not given), the Potency result was “inactive”.
For the molecule `CN(C)CCOCCN(C)C`, the Potency result is “inactive”.
The entry for `CC(O)C(=O)O` (stereo not given) is “inactive”.
In the case of `CC(=O)OC(C)C`, the Potency result was “inactive”.
As for `O=C(OCc1ccccc1)c1ccc(O)cc1`, the Potency entry was “inactive”.
Turning to `CC(C)=CCC/C(C)=C\CO`, the Potency result is “inactive”.
In the case of `C=C(C)OC(C)=O`, the Potency entry was “inactive”.
`CCCCNC(=O)NS(=O)(=O)c1ccc(N)cc1`: the Potency entry was “inactive”.
The entry for `C[C@]12CCC(=O)C=C1CC[C@@H]1[C@@H]2C(=O)C[C@@]2(C)[C@H]1CC[C@]2(O)C(=O)CO` is “inactive”.
`CCn1c2ccccc2c2cc(N)ccc21`: the Potency entry is “inactive”.
The entry for `CC(=O)OC/C=C(C)/C=C/C=C(C)/C=C/C1=C(C)CCCC1(C)C` is “inactive”.
With `CN(C)CCOC(C)(c1ccccc1)c1ccccn1` (stereo not given), the Potency entry is “inactive”.
For the molecule `C=C(C)CC(C)(C)C`, the Potency result is “inactive”.
The value for `O=C(O)c1ccc(O)cc1` was “inactive”.
For `C=C(C)C(N)=O`, the Potency result was “inactive”.
For `CCOC(=O)NNc1nncc2ccccc12`, the Potency entry was “inactive”.
Consider `CCc1cc(C(N)=S)ccn1`, for which the Potency entry is “inactive”.
As to `CCCCOCCOCCO`, the Potency entry is “inactive”.
On to `Cc1cccc(Nc2cc(Cl)nc(SCC(=O)O)n2)c1C`, for which the Potency result was “inactive”.
Consider `COC(=O)CCC(=O)OC`, for which the Potency entry was “inactive”.
`CCCC[P+](CCCC)(CCCC)CCCC`: the Potency result was “inactive”.
Turning to `C[C@H]1C[C@H]2[C@@H]3CCC4=CC(=O)C=C[C@]4(C)[C@@]3(F)[C@@H](O)C[C@]2(C)[C@@]1(O)C(=O)CO`, the Potency result was “inactive”.
For the molecule `CCc1cccc2c3c([nH]c12)C(CC)(CC(=O)O)OCC3` (stereo not given), the Potency result was “inactive”.
`CN(C)CCCN`: the Potency result is “inactive”.
The entry for `CC(=O)Nc1ccc(CC(=O)O)cc1` is “inactive”.
The value for `CN(C)c1ccc(C(=C2C=CC(=[N+](C)C)C=C2)c2ccccc2)cc1` was “inactive”.
As for `NC(=O)c1ncn([C@@H]2O[C@H](CO)[C@@H](O)[C@H]2O)n1`, the Potency result was “inactive”.
For `COc1ccccc1O`, the Potency entry is “inactive”.
As to `CC(C)(N)CO`, the Potency result was “inactive”.
As for `CCc1ccc(CCOc2ccc(CC3SC(=O)NC3=O)cc2)nc1` (stereo not given), the Potency result is “inactive”.
The entry for `CCCCCCCC(=O)O` is “inactive”.
The entry for `Nc1ccc(O)c(C(=O)O)c1` is “inactive”; for `C=C(CC(=O)O)C(=O)O` it is “inactive”.
Regarding `C=CC(C)(CCC=C(C)C)OC(C)=O` (stereo not given), the Potency entry is “inactive”.
Take `O=C(O)c1ccc2c(c1)C(=O)OC2=O`: the Potency result is “inactive”.
The value for `CCO[Si](CCCN)(OCC)OCC` was “inactive”; that for `C=C(C)CNCC` was “inactive”; that for `CCCCCCCCCCCCCCCO` was “inactive”.
